Experimental data published in publication PMC10668032, “Altered binding affinity of SIX1-Q177R correlates with enhanced WNT5A and WNT pathway effector expression in Wilms tumor”.
Over roughly 33,000 sequences, “e-score” has its median near -0.053; the highest 2% begin near 0.38. The full list was thinned out, with the highest values kept by preference.

These sequences were tested against T1, SIX1 homeodomain (reference allele) (human, UniProt Q15475 108-198) (assay: universal protein binding microarray; Universal all-10-mer PBM (8x60K, AMADID 030236), 300 nM GST-tagged protein, Alexa Fluor 488 anti-GST; buffer, salt, pH and temperature not stated (as in Berger); high values mean tight binding). Details: protein: ivt; tags: N-terminal GST; dsDNA, one strand shown.
T1 sequence: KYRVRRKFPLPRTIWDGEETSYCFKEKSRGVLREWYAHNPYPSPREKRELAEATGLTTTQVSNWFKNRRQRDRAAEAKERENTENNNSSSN
In short: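 Homeodomains carrying a GST tag were produced by in vitro transcription/translation, then quantified by anti-GST western blot against a recombinant GST standard curve. Duplicate applications at 300 nM final concentration were made to universal 'all 10-mer' protein binding microarrays in 8×60K format. The Universal PBM Analysis Suite was used to express binding as 8-mer E-scores.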

| Sequence | binding signal [E-score] |
| --- | --- |
| GTCTGATA | 0.294 ± 0.0149 |
| GAGATCGA | 0.271 ± 0.0142 |
| GCCTATCA | 0.289 ± 0.00848 |
| ATCATTTA | 0.193 ± 0.0974 |
| AGGTATTG | 0.29 ± 0.0429 |
| ACTGTATA | 0.239 ± 0.0136 |
| CCCGACAC | 0.19 ± 0.0993 |
| ATTATCCG | 0.351 ± 0.0414 |
| CCGGCATC | 0.201 ± 0.0414 |
| CGGGATTA | 0.263 ± 0.0233 |
| AACGATCA | 0.2067 ± 0.00118 |
| CGAGTACC | 0.185 ± 0.0226 |
| AGTTATCG | 0.19 ± 0.0243 |
| CCCTGATA | 0.36 ± 0.00422 |
| ATCCCCTC | 0.387 ± 0.0304 |
| AACGATCT | 0.176 ± 0.00697 |
| ATACAGCA | 0.221 ± 0.0273 |
| GATACCTA | 0.472 ± 0.0087 |
| AGACCGGA | 0.157 ± 0.0691 |
| AGATTGAT | 0.221 ± 0.0674 |
| ATATCTGG | 0.298 ± 0.0486 |
| CCTGATCC | 0.387 ± 0.0469 |
| AACAGATC | 0.2 ± 0.0405 |
| ATCGTCTG | 0.162 ± 0.0451 |
| ATCCCCCA | 0.392 ± 0.0226 |

| Sequence | binding signal [E-score] |
| --- | --- |
| AACACCTG | 0.267 ± 0.00339 |
| CCCGTGTC | 0.255 ± 0.0128 |
| GGATAGCA | 0.241 ± 0.00553 |
| GCCAATAC | 0.16 ± 0.00361 |
| ATATCCGG | 0.4206 ± 0.00416 |
| GAATACCC | 0.368 ± 0.0333 |
| GCGACCGA | 0.151 ± 0.024 |
| CGAATACC | 0.233 ± 0.0485 |
| GGGATCAA | 0.386 ± 0.0187 |
| CATCTATC | 0.211 ± 0.0124 |
| GAGATCGC | 0.27 ± 0.0213 |
| CTAGTGTA | 0.189 ± 0.0116 |
| GGATAGGA | 0.28 ± 0.0103 |
| GCACGATA | 0.325 ± 0.00783 |
| GACGGATC | 0.358 ± 0.041 |
| ATACGGAA | 0.218 ± 0.0296 |
| AGTTGGTG | 0.191 ± 0.00358 |
| AACACCAG | 0.164 ± 0.0278 |
| CGTAATCC | 0.276 ± 0.00776 |
| GATTATAC | 0.34 ± 0.0371 |
| CAGTTATC | 0.176 ± 0.0291 |
| CTGATACC | 0.4842 ± 0.00158 |
| AGAGGATA | 0.326 ± 0.0175 |
| GTATTCTA | 0.191 ± 0.00249 |
| ATCAATGC | 0.163 ± 0.0171 |

| Sequence | binding signal [E-score] |
| --- | --- |
| ATCTAGCC | 0.18 ± 0.0214 |
| ATATGACG | 0.227 ± 0.0466 |
| ATCTTGCA | 0.216 ± 0.0388 |
| AATGATAG | 0.309 ± 0.0717 |
| CCATGATA | 0.376 ± 0.00711 |
| ATGATATG | 0.472 ± 0.0175 |
| CGGATTGA | 0.305 ± 0.0268 |
| GGGATAGA | 0.256 ± 0.0216 |
| AACGATAT | 0.408 ± 0.0444 |
| ATGTGAGA | 0.165 ± 0.0625 |
| TATACTCA | 0.192 ± 0.0629 |
| GGTATTGA | 0.3862 ± 0.0022 |
| AATACCGA | 0.321 ± 0.0139 |
| GATGTATA | 0.306 ± 0.0136 |
| AGATCGTA | 0.237 ± 0.00569 |
| ATCTGATG | 0.156 ± 0.0564 |
| AGGGTAAT | 0.205 ± 0.0122 |
| ACATATGA | 0.166 ± 0.0311 |
| ATCGCCTG | 0.206 ± 0.0204 |
| GATCATGC | 0.242 ± 0.0641 |
| GGATAAAA | 0.166 ± 0.106 |
| TATCGTGA | 0.279 ± 0.00354 |
| AGAGATCA | 0.302 ± 0.0481 |
| CCATAGGG | 0.162 ± 0.116 |
| CGGATAAC | 0.339 ± 0.0303 |

| Sequence | binding signal [E-score] |
| --- | --- |
| AAAAGGAT | 0.163 ± 0.102 |
| GATACGGA | 0.455 ± 0.00852 |
| AATGGATA | 0.354 ± 0.0168 |
| GAACTATC | 0.23 ± 0.0598 |
| CTATCCCA | 0.257 ± 0.013 |
| CCGGTAAA | 0.157 ± 0.034 |
| GCTGACAC | 0.246 ± 0.0761 |
| ATCATCGC | 0.326 ± 0.0174 |
| GTCTACAC | 0.152 ± 0.0214 |
| CATCCTAC | 0.157 ± 0.0313 |
| GTATGCGA | 0.225 ± 0.0379 |
| GATCTTAC | 0.275 ± 0.0138 |
| GGTATCAA | 0.486 ± 0.00747 |
| GATATCGA | 0.42 ± 0.0378 |
| ATCAATAA | 0.182 ± 0.0114 |
| GAATGATA | 0.412 ± 0.066 |
| ATCCCTTG | 0.271 ± 0.0326 |
| AATGGTAT | 0.381 ± 0.00619 |
| AGATGTAT | 0.338 ± 0.00993 |
| GATAAGGA | 0.183 ± 0.0109 |
| CATACTCA | 0.152 ± 0.0301 |
| GAATACGA | 0.24 ± 0.0047 |
| ATAGTATA | 0.29 ± 0.0405 |
| CGATATCA | 0.444 ± 0.0437 |
| GTATCAGA | 0.466 ± 0.0136 |

| Sequence | binding signal [E-score] |
| --- | --- |
| ATATACAA | 0.27 ± 0.0205 |
| AGTACGAT | 0.248 ± 0.0454 |
| CGCTGATA | 0.325 ± 0.0672 |
| CCGATACG | 0.425 ± 0.0199 |
| ATCACACA | 0.266 ± 0.0227 |
| ATACCTGA | 0.3668 ± 0.00206 |
| TATCCCGA | 0.315 ± 0.0248 |
| ACGGGGGA | 0.217 ± 0.0264 |
| GAGGAATA | 0.21 ± 0.0309 |
| CGCCGATC | 0.258 ± 0.0126 |
| GGATTGGA | 0.171 ± 0.00314 |
| ATACCTGG | 0.27 ± 0.0557 |
| CATGTATA | 0.223 ± 0.0131 |
| ATACCGAC | 0.341 ± 0.0139 |
| GGTCGATA | 0.271 ± 0.00805 |
| ATCCGGGC | 0.3565 ± 0.000735 |
| CATATCGA | 0.417 ± 0.00575 |
| ATACCTAA | 0.273 ± 0.0487 |
| AGAGTGAT | 0.268 ± 0.0506 |
| AAGATCAA | 0.201 ± 0.0668 |
| ATCCTCTC | 0.264 ± 0.0756 |
| GTGTTAGA | 0.214 ± 0.00425 |
| CCGTATGA | 0.217 ± 0.0235 |
| CGATCCTA | 0.299 ± 0.00788 |
| GTATATCA | 0.429 ± 0.0166 |

| Sequence | binding signal [E-score] |
| --- | --- |
| AGTATTAG | 0.301 ± 0.0212 |
| AGTATCAC | 0.464 ± 0.0196 |
| GAAGATAC | 0.354 ± 0.0356 |
| ATCCCGGC | 0.173 ± 0.0398 |
| GATAGGCC | 0.209 ± 0.0213 |
| AGGATCAG | 0.368 ± 0.0142 |
| GCGTATTA | 0.161 ± 0.0688 |
| GGGCTCAC | 0.268 ± 0.0467 |
| ATAGCAGG | 0.29151 ± 0.000127 |
| GGTATACC | 0.464 ± 0.0068 |
| ATCGCGCG | 0.213 ± 0.0714 |
| CATACCCG | 0.259 ± 0.0615 |
| GATATTAC | 0.319 ± 0.0605 |
| ACACCTCA | 0.24 ± 0.0368 |
| GTGATATA | 0.419 ± 0.016 |
| CATAAACC | 0.19 ± 0.0201 |
| CCCGATAG | 0.205 ± 0.0789 |
| AAAGGTAT | 0.337 ± 0.087 |
| TATCCATA | 0.39076 ± 0.000148 |
| TACCTCTA | 0.204 ± 0.0372 |
| CGCATATC | 0.414 ± 0.0167 |
| CTGCTATC | 0.292 ± 0.00957 |
| ACACCGGG | 0.301 ± 0.000651 |
| GTATCAAA | 0.452 ± 0.0436 |
| ACCCGGGT | 0.377 ± 0.0364 |

| Sequence | binding signal [E-score] |
| --- | --- |
| ACCGACAC | 0.2857 ± 0.000453 |
| GATCCAAA | 0.207 ± 0.0442 |
| ATATTAAC | 0.156 ± 0.0934 |
| ATACCTTG | 0.335 ± 0.0223 |
| CCGGATAC | 0.4414 ± 0.00339 |
| CCTGAGAC | 0.168 ± 0.0173 |
| CGTCTCAC | 0.254 ± 0.0158 |
| ATGTATAA | 0.154 ± 0.0486 |
| TATCATAA | 0.381 ± 0.0345 |
| ATACCCAA | 0.401 ± 0.0166 |
| GTTTGATA | 0.379 ± 0.067 |
| ACCGGTAT | 0.37 ± 0.0044 |
| ATGATAGG | 0.387 ± 0.0153 |
| TACACCCA | 0.341 ± 0.0149 |
| AGGTAGAT | 0.2625 ± 0.00214 |
| GGTAATAC | 0.297 ± 0.025 |
| AGGGTATA | 0.407 ± 0.0114 |
| AACCGATC | 0.335 ± 0.00772 |
| AAGACGAT | 0.17 ± 0.0796 |
| ATATCAAA | 0.374 ± 0.0809 |
| ACACCACT | 0.378 ± 0.0238 |
| CGATAATA | 0.328 ± 0.0401 |
